Measured values published in PubChem BioAssay AID1159580 (chemical genetic matrix, 2015).
Several values for one entry are separate records, joined by “and”; a condition that tells them apart may be missing. Identical values can stand only once. The whole screen tested about 5,500 compounds, of which about 2,000 (36%) were called active. About 18% were inconclusive and are not listed. Cut-off read from the data, not from the text of the source: active = normalized growth mostly below about 0.91 (no sharp cut-off); inconclusive = no clear call, values can overlap the other calls; inactive = mostly above about 0.92. The list shows a part of the results.

Assay: chemical genetic growth profiling, strain panel (AID 1159580);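 note: tested at 20 µM; growth read once vehicle control cultures reached saturation at 30 °C; 1 = growth at the plate median or of vehicle wells; lower values mean less growth of the strain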
Conditions: growth OD

Measured: normalized growth

CC(=O)[C@@]1(O)CCC2C3C=C(Cl)C4=CC(=O)[C@@H]5CC5[C@]4(C)C3CC[C@@]21C (some centres not stated)
inactive: S. cerevisiae deletion strains, locus YAL013W, strain DEP1, stronger effect = lower value 1.02 | S. cerevisiae deletion strains, locus YBR021W, strain FUR4, stronger effect = lower value 0.996 | S. cerevisiae deletion strains, locus YBR229C, strain ROT2, stronger effect = lower value 1.01 | S. cerevisiae deletion strains, locus YCL029C, strain bik1, stronger effect = lower value 1.02 | S. cerevisiae deletion strains, locus YDL035C, strain GPR1, stronger effect = lower value 1 | S. cerevisiae deletion strains, locus YDL074C, strain BRE1, stronger effect = lower value 0.991 | S. cerevisiae deletion strains, locus YDL101C, strain DUN1, stronger effect = lower value 1.01 | S. cerevisiae deletion strains, locus YDL134C, strain PPH21, stronger effect = lower value 1.01 | S. cerevisiae deletion strains, locus YDL185W, strain tfp1, stronger effect = lower value 1.01 | S. cerevisiae deletion strains, locus YDL192W, strain arf1, stronger effect = lower value 0.998 | S. cerevisiae deletion strains, locus YDR101C, strain arx1, stronger effect = lower value 1.01 | S. cerevisiae deletion strains, locus YDR150W, strain NUM1, stronger effect = lower value 1.02 | S. cerevisiae deletion strains, locus YDR162C, strain NBP2, stronger effect = lower value 1 | S. cerevisiae deletion strains, locus YDR318W, strain mcm21, stronger effect = lower value 1 | S. cerevisiae deletion strains, locus YDR388W, stronger effect = lower value 1.01 | S. cerevisiae deletion strains, locus YDR502C, strain sam2, stronger effect = lower value 1.01 | S. cerevisiae deletion strains, locus YEL061C, strain CIN8, stronger effect = lower value 1.01 | S. cerevisiae deletion strains, locus YER110C, stronger effect = lower value 1.02 | S. cerevisiae deletion strains, locus YER155C, strain BEM2, stronger effect = lower value 0.998 | S. cerevisiae deletion strains, locus YER167W, strain BCK2, stronger effect = lower value 0.988 | S. cerevisiae deletion strains, locus YGL078C, strain dbp3, stronger effect = lower value 1 | S. cerevisiae deletion strains, locus YGL086W, strain mad1, stronger effect = lower value 1.01 | S. cerevisiae deletion strains, locus YGL248W, strain PDE1, stronger effect = lower value 1 | S. cerevisiae deletion strains, locus YGR078C, strain PAC10, stronger effect = lower value 0.999 | S. cerevisiae deletion strains, locus YGR135W, strain pre9, stronger effect = lower value 1.01 | S. cerevisiae deletion strains, locus YGR229C, strain SMI1, stronger effect = lower value 1.01 | S. cerevisiae deletion strains, locus YGR252W, strain gcn5, stronger effect = lower value 0.952 | S. cerevisiae deletion strains, locus YHR030C, strain SLT2, stronger effect = lower value 1.01 and 1.03 | S. cerevisiae deletion strains, locus YHR079C, strain IRE1 (second series), stronger effect = lower value 1.02 | S. cerevisiae deletion strains, locus YHR079C, strain IRE1, stronger effect = lower value 1.05 | S. cerevisiae deletion strains, locus YHR094C, strain hxt1, stronger effect = lower value 1.01 | S. cerevisiae deletion strains, locus YHR129C, strain ARP1, stronger effect = lower value 1 | S. cerevisiae deletion strains, locus YHR200W, strain rpn10, stronger effect = lower value 1.02 | S. cerevisiae deletion strains, locus YIL066C, strain RNR3, stronger effect = lower value 1.01 | S. cerevisiae deletion strains, locus YIL073C, strain SPO22, stronger effect = lower value 1.01 | S. cerevisiae deletion strains, locus YIL125W, strain kgd1, stronger effect = lower value 1.01 | S. cerevisiae deletion strains, locus YIR030C, strain dcg1, stronger effect = lower value 1.02 | S. cerevisiae deletion strains, locus YJL095W, strain BCK1, stronger effect = lower value 1.02 and 1.03 | S. cerevisiae deletion strains, locus YJL134W, strain LCB3, stronger effect = lower value 1.01 | S. cerevisiae deletion strains, locus YJL168C, strain set2, stronger effect = lower value 1.01 | S. cerevisiae deletion strains, locus YJL187C, strain SWE1 (second series), stronger effect = lower value 1.02 | S. cerevisiae deletion strains, locus YJR043C, strain POL32, stronger effect = lower value 1 | S. cerevisiae deletion strains, locus YJR066W, strain TOR1, stronger effect = lower value 0.95 | S. cerevisiae deletion strains, locus YJR075W, strain HOC1, stronger effect = lower value 1.03 | S. cerevisiae deletion strains, locus YKL009W, strain mrt4, stronger effect = lower value 0.999 | S. cerevisiae deletion strains, locus YKL068W, stronger effect = lower value 1.01 | S. cerevisiae deletion strains, locus YKL085W, strain MDH1 (second series), stronger effect = lower value 0.999 | S. cerevisiae deletion strains, locus YKL085W, strain MDH1, stronger effect = lower value 0.999 | S. cerevisiae deletion strains, locus YKL190W, strain CNB1, stronger effect = lower value 1.01 | S. cerevisiae deletion strains, locus YKR001C, strain vps1, stronger effect = lower value 0.995 | S. cerevisiae deletion strains, locus YLR039C, strain RIC1, stronger effect = lower value 0.984 | S. cerevisiae deletion strains, locus YLR058C, strain SHM2, stronger effect = lower value 1.01 | S. cerevisiae deletion strains, locus YLR102C, strain apc9, stronger effect = lower value 1.01 | S. cerevisiae deletion strains, locus YLR113W, strain HOG1, stronger effect = lower value 0.974 | S. cerevisiae deletion strains, locus YLR262C, strain YPT6, stronger effect = lower value 1 | S. cerevisiae deletion strains, locus YLR268W, strain sec22, stronger effect = lower value 1.02 | S. cerevisiae deletion strains, locus YLR330W, strain CHS5, stronger effect = lower value 1.01 | S. cerevisiae deletion strains, locus YLR342W, strain FKS1 (second series), stronger effect = lower value 1.01 | S. cerevisiae deletion strains, locus YLR371W, strain rom2, stronger effect = lower value 1.02 | S. cerevisiae deletion strains, locus YLR418C, strain cdc73, stronger effect = lower value 0.993 | S. cerevisiae deletion strains, locus YML016C, strain PPZ1, stronger effect = lower value 1.02 | S. cerevisiae deletion strains, locus YML032C, strain rad52, stronger effect = lower value 1.02 | S. cerevisiae deletion strains, locus YML124C, strain tub3, stronger effect = lower value 1.01 | S. cerevisiae deletion strains, locus YMR078C, strain ctf18, stronger effect = lower value 1 | S. cerevisiae deletion strains, locus YMR223W, strain ubp8, stronger effect = lower value 1.01 | S. cerevisiae deletion strains, locus YMR263W, strain SAP30, stronger effect = lower value 1.02 | S. cerevisiae deletion strains, locus YMR307W, strain GAS1, stronger effect = lower value 0.943 | S. cerevisiae deletion strains, locus YNL067W, strain RPL9B, stronger effect = lower value 1.02 | S. cerevisiae deletion strains, locus YNL128W, strain TEP1, stronger effect = lower value 1.03 | S. cerevisiae deletion strains, locus YNL153C, strain GIM3, stronger effect = lower value 1.01 | S. cerevisiae deletion strains, locus YNL183C, strain NPR1, stronger effect = lower value 0.958 | S. cerevisiae deletion strains, locus YNL233W, strain BNI4, stronger effect = lower value 0.987 | S. cerevisiae deletion strains, locus YNL250W, strain rad50, stronger effect = lower value 1.01 | S. cerevisiae deletion strains, locus YNL271C, strain bni1, stronger effect = lower value 1.01 | S. cerevisiae deletion strains, locus YNL298W, strain CLA4, stronger effect = lower value 1.01 | S. cerevisiae deletion strains, locus YNL307C, strain MCK1, stronger effect = lower value 1 | S. cerevisiae deletion strains, locus YNL322C, strain KRE1, stronger effect = lower value 1.01 | S. cerevisiae deletion strains, locus YNR052C, strain pop2, stronger effect = lower value 1.01 | S. cerevisiae deletion strains, locus YOL006C, strain TOP1, stronger effect = lower value 1.02 | S. cerevisiae deletion strains, locus YOL012C, strain htz1 1.53 | S. cerevisiae deletion strains, locus YOL147C, strain pex11, stronger effect = lower value 1 | S. cerevisiae deletion strains, locus YOR061W, strain CKA2, stronger effect = lower value 1.01 | S. cerevisiae deletion strains, locus YOR069W, strain VPS5, stronger effect = lower value 1.01 | S. cerevisiae deletion strains, locus YOR136W, strain idh2, stronger effect = lower value 1 | S. cerevisiae deletion strains, locus YOR144C, strain elg1, stronger effect = lower value 1 | S. cerevisiae deletion strains, locus YOR184W, strain ser1, stronger effect = lower value 1 | S. cerevisiae deletion strains, locus YOR231W, strain MKK1, stronger effect = lower value 1.01 | S. cerevisiae deletion strains, locus YOR316C, strain cot1, stronger effect = lower value 1.01 | S. cerevisiae deletion strains, locus YPL055C, strain LGE1, stronger effect = lower value 1.01 | S. cerevisiae deletion strains, locus YPL241C, strain CIN2, stronger effect = lower value 1.01 | S. cerevisiae deletion strains, locus YPL256C, strain CLN2, stronger effect = lower value 1.04 | S. cerevisiae deletion strains, locus YPR119W, strain clb2, stronger effect = lower value 1 | S. cerevisiae deletion strains, locus YPR141C, strain kar3, stronger effect = lower value 0.998 | S. cerevisiae deletion strains, locus YPR163C, strain tif3, stronger effect = lower value 1.01 | S. cerevisiae deletion strains, locus YPR167C, strain met16, stronger effect = lower value 1.01 | S. cerevisiae deletion strains, strain wtn01, stronger effect = lower value 1.02 | S. cerevisiae strains, strain wild type, stronger effect = lower value 1
